# Assay results from ChEMBL document CHEMBL1961873, “Compounds: GSK PKIS; Assays: Nanosyn kinase panel” (2012).
# Key:
# [1] = molecular target: Tyrosine-protein kinase SYK (Homo sapiens) (UniProt P43405); conditions: at 1 µM
# [2] = molecular target: T1, Tyrosine-protein kinase Tec (Homo sapiens) (UniProt P42680); conditions: at 0.1 µM
# T1 sequence (whole entry): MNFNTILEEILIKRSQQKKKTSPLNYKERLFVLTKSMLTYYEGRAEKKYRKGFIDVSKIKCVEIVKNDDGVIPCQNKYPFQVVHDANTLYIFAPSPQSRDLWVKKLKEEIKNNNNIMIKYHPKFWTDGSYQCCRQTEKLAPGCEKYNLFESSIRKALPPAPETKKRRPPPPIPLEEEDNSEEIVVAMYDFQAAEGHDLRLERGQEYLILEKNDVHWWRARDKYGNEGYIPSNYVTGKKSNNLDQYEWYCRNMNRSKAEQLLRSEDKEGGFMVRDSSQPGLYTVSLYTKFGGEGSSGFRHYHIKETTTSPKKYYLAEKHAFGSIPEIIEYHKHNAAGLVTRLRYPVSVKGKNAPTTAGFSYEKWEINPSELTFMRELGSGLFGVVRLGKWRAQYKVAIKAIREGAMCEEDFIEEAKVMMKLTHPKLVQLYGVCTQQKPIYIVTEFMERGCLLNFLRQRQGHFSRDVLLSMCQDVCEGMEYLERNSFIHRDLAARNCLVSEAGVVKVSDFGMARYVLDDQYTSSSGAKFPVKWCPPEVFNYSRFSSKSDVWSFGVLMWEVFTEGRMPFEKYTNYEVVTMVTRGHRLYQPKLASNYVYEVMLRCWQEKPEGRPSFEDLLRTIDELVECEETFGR
# [3] = molecular target: T1, Tyrosine-protein kinase Tec (Homo sapiens); conditions: at 1 µM
# [4] = molecular target: Angiopoietin-1 receptor (Homo sapiens) (UniProt Q02763); conditions: at 0.1 µM
# [5] = molecular target: Angiopoietin-1 receptor (Homo sapiens) (UniProt Q02763); conditions: at 1 µM
# [6] = molecular target: T2, Non-receptor tyrosine-protein kinase TNK1 (Homo sapiens) (UniProt Q13470); conditions: at 0.1 µM
# T2 sequence (whole entry): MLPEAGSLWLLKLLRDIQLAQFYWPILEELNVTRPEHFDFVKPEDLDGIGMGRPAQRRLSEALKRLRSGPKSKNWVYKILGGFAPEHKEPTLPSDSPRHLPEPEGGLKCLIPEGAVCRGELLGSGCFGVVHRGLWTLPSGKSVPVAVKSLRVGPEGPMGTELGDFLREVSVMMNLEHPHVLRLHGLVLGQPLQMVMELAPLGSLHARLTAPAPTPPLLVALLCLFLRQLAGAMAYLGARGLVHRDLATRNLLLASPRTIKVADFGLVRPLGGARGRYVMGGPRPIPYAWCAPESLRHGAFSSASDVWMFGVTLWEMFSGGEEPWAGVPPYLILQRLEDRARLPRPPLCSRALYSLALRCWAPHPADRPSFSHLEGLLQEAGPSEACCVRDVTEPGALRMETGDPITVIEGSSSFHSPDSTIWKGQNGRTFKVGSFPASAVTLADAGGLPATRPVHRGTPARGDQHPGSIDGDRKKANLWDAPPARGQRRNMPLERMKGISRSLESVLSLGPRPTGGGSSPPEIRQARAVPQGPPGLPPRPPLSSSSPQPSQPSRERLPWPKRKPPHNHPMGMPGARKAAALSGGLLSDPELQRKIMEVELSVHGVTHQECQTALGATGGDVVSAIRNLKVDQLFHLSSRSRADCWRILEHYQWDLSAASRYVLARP
# [7] = molecular target: T2, Non-receptor tyrosine-protein kinase TNK1 (Homo sapiens); conditions: at 1 µM
# [8] = molecular target: Activated CDC42 kinase 1 (Homo sapiens) (UniProt Q07912); conditions: at 0.1 µM
# [9] = molecular target: Activated CDC42 kinase 1 (Homo sapiens) (UniProt Q07912); conditions: at 1 µM
# [10] = molecular target: High affinity nerve growth factor receptor (Homo sapiens) (UniProt P04629); conditions: at 0.1 µM
# [11] = molecular target: High affinity nerve growth factor receptor (Homo sapiens) (UniProt P04629); conditions: at 1 µM
# [12] = molecular target: BDNF/NT-3 growth factors receptor (Homo sapiens) (UniProt Q16620); conditions: at 0.1 µM
# [13] = molecular target: BDNF/NT-3 growth factors receptor (Homo sapiens) (UniProt Q16620); conditions: at 1 µM
# [14] = molecular target: NT-3 growth factor receptor (Homo sapiens) (UniProt Q16288); conditions: at 0.1 µM
# [15] = molecular target: NT-3 growth factor receptor (Homo sapiens) (UniProt Q16288); conditions: at 1 µM
# [16] = molecular target: T3, Tyrosine-protein kinase TXK (Homo sapiens) (UniProt P42681); conditions: at 0.1 µM
# T3 sequence (whole entry): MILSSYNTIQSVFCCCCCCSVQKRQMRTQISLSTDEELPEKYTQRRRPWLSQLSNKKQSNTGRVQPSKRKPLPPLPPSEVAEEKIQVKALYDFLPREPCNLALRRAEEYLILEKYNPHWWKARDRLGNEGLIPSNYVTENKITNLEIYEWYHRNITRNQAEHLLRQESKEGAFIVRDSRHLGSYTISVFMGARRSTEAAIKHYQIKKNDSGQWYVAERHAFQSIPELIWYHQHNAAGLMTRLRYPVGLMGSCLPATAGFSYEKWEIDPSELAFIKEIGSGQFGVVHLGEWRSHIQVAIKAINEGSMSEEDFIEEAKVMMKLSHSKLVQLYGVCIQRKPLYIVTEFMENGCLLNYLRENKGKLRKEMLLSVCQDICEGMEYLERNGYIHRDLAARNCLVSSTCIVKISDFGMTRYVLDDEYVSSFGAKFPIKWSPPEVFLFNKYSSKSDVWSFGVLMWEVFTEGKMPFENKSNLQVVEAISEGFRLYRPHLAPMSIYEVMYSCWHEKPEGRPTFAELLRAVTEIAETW
# [17] = molecular target: T3, Tyrosine-protein kinase TXK (Homo sapiens); conditions: at 1 µM
# [18] = molecular target: Non-receptor tyrosine-protein kinase TYK2 (Homo sapiens) (UniProt P29597); conditions: at 0.1 µM;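 also: each value is a mean of the inhibition readings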
# [19] = molecular target: T4, Dual specificity protein kinase TTK (Homo sapiens) (UniProt P33981); conditions: at 1 µM;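 also: reported figures are mean TTK inhibition at 1 µM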
# T4 sequence (whole entry): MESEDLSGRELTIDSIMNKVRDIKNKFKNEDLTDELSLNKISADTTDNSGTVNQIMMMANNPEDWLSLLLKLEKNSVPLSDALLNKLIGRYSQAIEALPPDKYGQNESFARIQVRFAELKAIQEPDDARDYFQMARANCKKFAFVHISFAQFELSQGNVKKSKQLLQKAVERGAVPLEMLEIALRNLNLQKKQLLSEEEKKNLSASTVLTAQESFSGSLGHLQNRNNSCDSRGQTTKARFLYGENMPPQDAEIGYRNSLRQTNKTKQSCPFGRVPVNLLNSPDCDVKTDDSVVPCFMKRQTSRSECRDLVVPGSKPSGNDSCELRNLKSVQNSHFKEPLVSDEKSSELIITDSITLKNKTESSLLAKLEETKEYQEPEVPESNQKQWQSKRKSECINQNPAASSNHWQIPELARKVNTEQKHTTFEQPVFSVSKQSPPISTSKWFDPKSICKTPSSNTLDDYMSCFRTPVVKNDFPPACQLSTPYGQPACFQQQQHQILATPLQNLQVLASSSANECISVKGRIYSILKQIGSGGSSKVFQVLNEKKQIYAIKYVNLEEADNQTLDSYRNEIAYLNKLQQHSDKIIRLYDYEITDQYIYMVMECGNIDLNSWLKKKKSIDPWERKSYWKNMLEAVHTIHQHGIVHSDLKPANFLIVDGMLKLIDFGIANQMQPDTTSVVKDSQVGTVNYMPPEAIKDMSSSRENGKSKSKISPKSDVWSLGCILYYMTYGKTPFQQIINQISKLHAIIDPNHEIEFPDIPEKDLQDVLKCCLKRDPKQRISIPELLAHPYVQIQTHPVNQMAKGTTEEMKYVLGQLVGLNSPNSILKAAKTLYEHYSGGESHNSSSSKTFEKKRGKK
# [20] = molecular target: T5, Aurora kinase A (Homo sapiens) (UniProt O14965); conditions: at 0.1 µM;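 also: each reported value is a mean percent inhibition of Aurora-A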
# T5 sequence (whole entry): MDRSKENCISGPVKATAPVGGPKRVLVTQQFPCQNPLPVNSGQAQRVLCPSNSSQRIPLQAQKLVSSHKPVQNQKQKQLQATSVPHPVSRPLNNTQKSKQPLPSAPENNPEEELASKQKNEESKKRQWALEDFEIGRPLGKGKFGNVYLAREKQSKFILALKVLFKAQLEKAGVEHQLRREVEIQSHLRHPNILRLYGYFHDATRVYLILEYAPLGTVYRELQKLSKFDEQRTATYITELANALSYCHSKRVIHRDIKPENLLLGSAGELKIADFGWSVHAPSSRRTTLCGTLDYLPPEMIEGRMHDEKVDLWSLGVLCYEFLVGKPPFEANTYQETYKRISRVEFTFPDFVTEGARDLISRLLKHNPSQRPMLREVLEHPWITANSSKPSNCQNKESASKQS
# Sequence of NT-3 growth factor receptor (Homo sapiens) (Q16288 32-839 limits assumed): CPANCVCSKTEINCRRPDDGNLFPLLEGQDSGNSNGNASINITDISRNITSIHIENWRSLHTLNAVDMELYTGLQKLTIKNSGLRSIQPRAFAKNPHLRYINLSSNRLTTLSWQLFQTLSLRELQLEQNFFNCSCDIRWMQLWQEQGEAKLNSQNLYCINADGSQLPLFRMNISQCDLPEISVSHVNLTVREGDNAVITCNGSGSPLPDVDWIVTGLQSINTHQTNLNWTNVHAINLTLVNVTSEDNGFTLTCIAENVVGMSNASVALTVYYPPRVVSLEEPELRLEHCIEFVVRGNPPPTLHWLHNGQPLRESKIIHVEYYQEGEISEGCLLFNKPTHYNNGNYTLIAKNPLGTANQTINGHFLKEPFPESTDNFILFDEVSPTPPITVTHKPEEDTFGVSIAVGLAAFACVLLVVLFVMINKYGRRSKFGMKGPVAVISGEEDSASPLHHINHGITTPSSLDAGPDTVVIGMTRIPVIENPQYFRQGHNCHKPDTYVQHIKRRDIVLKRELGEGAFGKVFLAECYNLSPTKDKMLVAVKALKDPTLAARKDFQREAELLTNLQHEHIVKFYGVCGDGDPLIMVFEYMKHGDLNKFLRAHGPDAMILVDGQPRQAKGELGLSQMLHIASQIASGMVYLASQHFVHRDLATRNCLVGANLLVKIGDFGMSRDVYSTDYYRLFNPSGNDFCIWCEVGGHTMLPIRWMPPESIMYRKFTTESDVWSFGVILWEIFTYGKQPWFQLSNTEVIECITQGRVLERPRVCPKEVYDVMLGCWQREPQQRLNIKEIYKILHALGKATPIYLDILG
# Sequence of BDNF/NT-3 growth factors receptor (Homo sapiens) (Q16620 32-822 limits assumed): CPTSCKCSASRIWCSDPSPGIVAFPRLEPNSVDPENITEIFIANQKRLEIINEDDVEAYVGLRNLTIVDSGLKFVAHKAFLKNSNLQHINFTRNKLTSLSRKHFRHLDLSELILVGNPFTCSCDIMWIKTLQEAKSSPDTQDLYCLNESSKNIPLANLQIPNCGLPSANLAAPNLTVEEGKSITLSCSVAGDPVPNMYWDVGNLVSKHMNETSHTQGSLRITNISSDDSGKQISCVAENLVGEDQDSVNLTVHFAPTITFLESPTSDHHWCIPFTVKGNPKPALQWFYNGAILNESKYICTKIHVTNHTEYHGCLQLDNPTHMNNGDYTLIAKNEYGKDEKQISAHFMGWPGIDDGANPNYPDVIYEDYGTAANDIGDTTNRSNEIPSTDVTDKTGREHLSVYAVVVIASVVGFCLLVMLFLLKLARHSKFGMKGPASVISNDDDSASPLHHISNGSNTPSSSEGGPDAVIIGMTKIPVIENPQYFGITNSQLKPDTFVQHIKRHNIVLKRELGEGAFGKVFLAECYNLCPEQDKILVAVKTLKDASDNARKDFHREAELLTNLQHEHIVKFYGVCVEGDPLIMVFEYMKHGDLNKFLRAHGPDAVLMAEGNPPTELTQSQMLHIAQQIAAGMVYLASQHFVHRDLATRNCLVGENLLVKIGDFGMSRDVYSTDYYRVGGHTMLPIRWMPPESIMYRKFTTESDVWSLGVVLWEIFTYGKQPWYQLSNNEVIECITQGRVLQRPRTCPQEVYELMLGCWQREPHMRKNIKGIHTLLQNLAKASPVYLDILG
# Sequence of High affinity nerve growth factor receptor (Homo sapiens) (P04629 33-796 limits assumed): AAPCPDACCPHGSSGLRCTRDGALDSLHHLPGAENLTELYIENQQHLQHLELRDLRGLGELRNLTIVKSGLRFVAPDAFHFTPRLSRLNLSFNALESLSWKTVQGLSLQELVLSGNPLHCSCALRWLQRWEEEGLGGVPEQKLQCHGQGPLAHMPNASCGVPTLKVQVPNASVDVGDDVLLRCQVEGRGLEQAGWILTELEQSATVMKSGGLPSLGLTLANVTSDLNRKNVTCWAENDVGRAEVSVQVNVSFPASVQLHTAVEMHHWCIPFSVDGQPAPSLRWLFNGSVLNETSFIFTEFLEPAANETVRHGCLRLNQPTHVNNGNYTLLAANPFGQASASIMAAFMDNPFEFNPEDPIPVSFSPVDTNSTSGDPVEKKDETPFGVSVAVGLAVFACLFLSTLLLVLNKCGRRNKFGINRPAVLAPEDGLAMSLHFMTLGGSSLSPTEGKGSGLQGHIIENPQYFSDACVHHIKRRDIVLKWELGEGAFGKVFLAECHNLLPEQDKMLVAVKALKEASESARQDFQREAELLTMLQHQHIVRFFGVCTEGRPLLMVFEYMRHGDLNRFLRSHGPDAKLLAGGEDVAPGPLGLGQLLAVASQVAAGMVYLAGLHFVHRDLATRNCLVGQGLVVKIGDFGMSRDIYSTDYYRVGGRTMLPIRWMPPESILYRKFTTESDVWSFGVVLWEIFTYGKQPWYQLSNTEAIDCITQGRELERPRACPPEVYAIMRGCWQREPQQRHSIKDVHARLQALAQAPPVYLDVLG
# Sequence of Activated CDC42 kinase 1 (Homo sapiens) (Q07912 whole entry, looked up): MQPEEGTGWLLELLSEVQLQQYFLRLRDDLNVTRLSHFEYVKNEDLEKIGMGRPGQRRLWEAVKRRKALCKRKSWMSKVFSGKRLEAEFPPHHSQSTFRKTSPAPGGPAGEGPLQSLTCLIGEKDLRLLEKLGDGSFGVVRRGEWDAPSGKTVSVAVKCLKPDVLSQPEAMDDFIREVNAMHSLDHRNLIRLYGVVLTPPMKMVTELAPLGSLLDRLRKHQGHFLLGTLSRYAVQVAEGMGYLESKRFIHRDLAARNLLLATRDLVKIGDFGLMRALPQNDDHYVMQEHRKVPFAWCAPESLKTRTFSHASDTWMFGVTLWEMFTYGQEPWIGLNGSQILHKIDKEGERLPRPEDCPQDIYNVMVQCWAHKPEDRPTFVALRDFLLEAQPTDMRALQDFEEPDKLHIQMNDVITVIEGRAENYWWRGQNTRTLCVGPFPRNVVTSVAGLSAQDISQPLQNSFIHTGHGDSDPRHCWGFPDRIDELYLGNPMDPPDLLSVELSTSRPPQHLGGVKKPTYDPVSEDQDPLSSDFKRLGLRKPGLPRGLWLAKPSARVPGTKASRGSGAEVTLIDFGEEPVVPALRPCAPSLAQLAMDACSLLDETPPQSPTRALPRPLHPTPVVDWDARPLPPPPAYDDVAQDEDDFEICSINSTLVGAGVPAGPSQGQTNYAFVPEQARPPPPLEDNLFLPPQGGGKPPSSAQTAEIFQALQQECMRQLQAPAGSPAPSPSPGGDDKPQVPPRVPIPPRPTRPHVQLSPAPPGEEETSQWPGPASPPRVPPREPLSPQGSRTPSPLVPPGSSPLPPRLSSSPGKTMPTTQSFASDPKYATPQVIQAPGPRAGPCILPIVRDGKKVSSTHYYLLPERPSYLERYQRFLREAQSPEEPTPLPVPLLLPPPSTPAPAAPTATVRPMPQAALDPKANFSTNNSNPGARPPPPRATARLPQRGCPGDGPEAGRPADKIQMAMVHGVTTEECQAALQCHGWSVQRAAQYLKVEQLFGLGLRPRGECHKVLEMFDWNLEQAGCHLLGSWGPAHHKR
# Sequence of Angiopoietin-1 receptor (Homo sapiens) (Q02763 whole entry): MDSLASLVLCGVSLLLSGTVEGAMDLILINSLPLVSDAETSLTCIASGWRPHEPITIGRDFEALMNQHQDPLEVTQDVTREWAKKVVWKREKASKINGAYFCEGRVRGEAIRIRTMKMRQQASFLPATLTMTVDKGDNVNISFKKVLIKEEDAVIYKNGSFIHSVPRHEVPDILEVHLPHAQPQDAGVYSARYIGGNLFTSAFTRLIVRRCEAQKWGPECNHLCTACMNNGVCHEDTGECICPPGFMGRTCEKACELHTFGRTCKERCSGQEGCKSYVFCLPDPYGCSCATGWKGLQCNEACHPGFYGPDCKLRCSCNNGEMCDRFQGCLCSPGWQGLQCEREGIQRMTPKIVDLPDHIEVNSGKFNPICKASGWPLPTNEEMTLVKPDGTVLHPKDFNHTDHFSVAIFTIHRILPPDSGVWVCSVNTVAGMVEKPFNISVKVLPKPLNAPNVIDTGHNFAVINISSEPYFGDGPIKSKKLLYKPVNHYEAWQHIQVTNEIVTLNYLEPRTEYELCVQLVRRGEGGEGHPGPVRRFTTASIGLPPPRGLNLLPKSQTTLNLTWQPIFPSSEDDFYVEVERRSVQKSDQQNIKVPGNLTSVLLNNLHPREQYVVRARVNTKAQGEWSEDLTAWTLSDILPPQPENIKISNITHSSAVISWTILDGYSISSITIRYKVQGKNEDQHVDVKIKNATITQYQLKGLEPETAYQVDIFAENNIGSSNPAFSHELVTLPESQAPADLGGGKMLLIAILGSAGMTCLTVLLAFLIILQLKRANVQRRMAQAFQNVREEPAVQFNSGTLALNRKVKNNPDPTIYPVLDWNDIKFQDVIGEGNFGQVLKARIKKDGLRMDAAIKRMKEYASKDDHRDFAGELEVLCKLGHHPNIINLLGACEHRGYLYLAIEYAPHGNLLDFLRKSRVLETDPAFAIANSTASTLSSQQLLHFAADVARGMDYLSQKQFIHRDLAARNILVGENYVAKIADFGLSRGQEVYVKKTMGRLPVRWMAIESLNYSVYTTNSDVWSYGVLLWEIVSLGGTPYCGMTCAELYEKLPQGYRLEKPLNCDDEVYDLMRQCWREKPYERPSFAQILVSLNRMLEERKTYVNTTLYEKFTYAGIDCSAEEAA
SMILES,inhibition [1],inhibition [2],inhibition [3],inhibition [4],inhibition [5],inhibition [6],inhibition [7],inhibition [8],inhibition [9],inhibition [10],inhibition [11],inhibition [12],inhibition [13],inhibition [14],inhibition [15],inhibition [16],inhibition [17],inhibition [18],inhibition [19],inhibition [20]
COc1cc2ncn(-c3cc(O[C@@H](C)c4ccccc4Cl)c(C(N)=O)s3)c2cc1OC,-4.6%,1.7%,7.65%,4.95%,24.2%,33.8%,79.5%,3.06%,6.07%,1.91%,6.09%,5.59%,18.6%,6.76%,32.5%,-1.39%,5.82%,-2.87%,9.98%,4.95%
CCn1c(-c2nonc2N)nc2c(C#CC(C)(C)O)nc(OC[C@@H](N)c3ccccc3)cc21,1.52%,1.68%,6.92%,1.25%,10.4%,-2.6%,2.87%,0.28%,5.21%,-0.3%,1.12%,-1.96%,0.07%,-1.23%,3.35%,6.5%,5.38%,2.72%,1.66%,1.81%
CCn1c(-c2nonc2N)nc2cncc(C(=O)N3CCNCC3)c21,3.25%,7.87%,7.17%,6.61%,5.14%,3.89%,5.69%,1.51%,1.52%,1.71%,4.86%,3.21%,4.35%,3.96%,4.33%,7.08%,5.49%,-1.93%,12.5%,5.21%
CCn1c(-c2nonc2N)nc2cncc(C(=O)N3CC[C@H](N)C3)c21,1.83%,4.37%,3.68%,11.3%,11.4%,2.94%,2.95%,1.08%,1.01%,0.41%,2.78%,4.37%,3.61%,2.56%,3.15%,3.09%,2.08%,-0.69%,2.6%,3.07%
c1cnn2ncc(-c3ccnc(Nc4ccc5c(c4)OCCO5)n3)c2c1,13.2%,6.85%,19.8%,3.72%,20.5%,18.1%,64.5%,3.29%,21.7%,5.45%,9.5%,5.33%,18.1%,5.54%,21.3%,4.21%,17.6%,-1.73%,35%,9.49%
COc1ccc(-c2nn3ncccc3c2-c2ccnc(Nc3ccc(Cl)c(C(F)(F)F)c3)n2)cc1,-1.11%,1.4%,1.86%,4.94%,4.42%,0.89%,13.3%,0.86%,1.6%,-2.59%,-1.35%,-0.25%,2.61%,-0.42%,2.6%,3.13%,3.03%,-2.93%,5%,1.01%
